Assay in all cases: NCI-60 one-dose screen, 48 h (100 = growth as untreated, 0 = no growth, -100 = all killed)
Assay [1] has as its system HCT-15 colon. Conditions: 10 µM unless noted.
Assay [2] deals with HT29 colon. Conditions: 10 µM unless noted.
The subject of assay [3] is SNB-75 CNS. As to conditions: 10 µM unless noted.
In assay [4] the test system is SNB-19 CNS. Conditions: 10 µM unless noted.
Assay [5] relates to U251 CNS. Conditions: 10 µM unless noted.
Assay [6] has as its system PC-3 prostate. As to conditions: 10 µM unless noted.
Assay [7] concerns SK-MEL-5 melanoma. As to conditions: 10 µM unless noted.
Assay [8] has as its system UACC-62 melanoma. Conditions: 10 µM unless noted.
The test system of assay [9] is LOX IMVI melanoma. Conditions: 10 µM unless noted.
The test system of assay [10] is SK-MEL-28 melanoma. Conditions: 10 µM unless noted.
The subject of assay [11] is SK-MEL-2 melanoma. As to conditions: 10 µM unless noted.
The test system of assay [12] is EKVX NSCLC. As to conditions: 10 µM unless noted.
Assay [13] deals with SN12C renal. Conditions: 10 µM unless noted.
The subject of assay [14] is UO-31 renal. Conditions: 10 µM unless noted.
For assay [15], the system named is TK-10 renal. As to conditions: 10 µM unless noted.
Assay [16] deals with ACHN renal. As to conditions: 10 µM unless noted.
The test system of assay [17] is CAKI-1 renal. As to conditions: 10 µM.
Assay [18] concerns A498 renal. As to conditions: 10 µM unless noted.
The subject of assay [19] is CCRF-CEM leukemia. Conditions: 10 µM unless noted.
For assay [20], the system named is MOLT-4 leukemia. As to conditions: 10 µM unless noted.

Compounds without any hit were thinned out: in the full panel of roughly 83,000, 20% have a hit.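 Testing used 96-well plates and a 48-hour single-concentration exposure. Example: -40 means 40% of the starting cells died.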 Unmarked numbers belong to inactive results. Activity calls are given as the source filed them. How the source made its calls: active means growth percent below 10; inactive means the rest.

For the compound `C#C[C@]1(O)CC[C@H]2[C@@H]3CC=C4c5sc(-c6cccc(F)c6)nc5CC[C@]4(C)[C@H]3CC[C@@]21C`, the growth in assay [1] was 53.5%; in assay [2] it was 78.4%; in [3], 70%; in [4], 87.3%; in assay [5], 75%; in assay [6], 68.7%. Besides, the growth in assay [7] was 96.4%; in [8] it was 74.9%; in assay [9] it was 80.8%; in [10], 81.1%; in assay [11], 91.9%; in assay [12], 83.5%. Further, the growth in [13] is 89.6%; in [14], 82%; in [15] it was 121%; in [16] it was 85.4%; in [17], 92.4%; in assay [18], 101%. For the same compound, the growth is 75.1% in assay [19] and 53.1% in assay [20].

As for `CC(=O)Nc1nc2c(s1)C1=CC[C@H]3[C@@H]4CC[C@H](C(C)=O)[C@@]4(C)CC[C@@H]3[C@@]1(C)CC2`, the growth in [1] was 26.4%; in [2], 27.7%; in assay [3], 47.8%; in [4] it was 69%; in [5], 44.4%; in assay [6] it was 43%. In addition, the growth in assay [7] was 93.6%; in assay [8], 73.7%; in assay [9], 59.6%; in assay [10], 49%; in assay [11], 56.2%; in assay [12], 68.7%. Also, the growth in assay [13] is 86.4%; in assay [14], 65.4%; in assay [15], 124%; in assay [16], 77.6%; in [17], 80.3%; in [18], 74.5%. Also, the growth in [19] was 49%; in assay [20], 1.44% (active).

`CNC(=O)c1cc(Oc2ccc3nc(NC(=O)c4ccc(CN5CCN(C)CC5)c(C(F)(F)F)c4)sc3c2)ccn1`: the growth in assay [1] was 8.89% (active); in [2], 16.1%; in assay [3] it was 55.1%; in assay [4] it was 75.9%; in assay [5] it was 57.1%; in assay [6], 47.3%. The growth in assay [7] was 31.4%; in assay [8], 56.3%; in assay [9], -28.2% (active); in assay [10] it was -38.1% (active); in assay [11] it was 98.7%; in assay [12], 59.3%. For the same compound, the growth is 76.4% in assay [13]; 58.5% in assay [14]; 104% in assay [15]; 76.9% in assay [16]; 53.3% in assay [17]; 80.3% in assay [18]. Also, the growth in [19] was 49.9%; in assay [20] it was 39.2%.

`O=C1c2cc(Br)ccc2-n2c1nc1cc(Br)ccc1c2=O`: the growth in assay [1] was 64.8%; in assay [2], 74.3%; in assay [3], 68.3%; in assay [4], 84.6%; in assay [5] it was 91.9%; in assay [6] it was 60.9%. The growth in assay [7] was 60.6%; in assay [8], 85.7%; in [9], 63.9%; in [10], 88.9%; in [11], 73.4%; in assay [12], 59.5%. In addition, the growth is 76.6% in assay [13]; 62.6% in assay [14]; 149% in [15]; 79% in assay [16]; 78.7% in assay [17]; 125% in [18]. In addition, the growth in assay [19] was 71.9%; in [20] it was 67.7%.

`Cc1ccc(S(=O)(=O)N/N=C/c2cn(-c3ccc(F)cc3)nc2-c2ccc(S(C)(=O)=O)cc2)cc1`: the growth in assay [1] was 99.4%; in [2] it was 105%; in assay [3], 110%; in assay [4] it was 97.1%; in assay [5], 101%; in [6], 95.4%. The growth in [7] was 102%; in assay [8] it was 91.6%; in [9], 100%; in assay [10], 106%; in [11], 102%; in assay [12], 96.6%. Also, the growth in assay [13] was 99.8%; in [14], 89.8%; in assay [15], 103%; in assay [16], 102%; in assay [17] it was 98%; in [18], 87.5%. Besides, the growth is 103% in assay [19] and 106% in assay [20].

With `O=C(NCCNc1cc(-c2cn(-c3ccccc3)nc2-c2cccc(O)c2)ccn1)Nc1ccc(Cl)c(C(F)(F)F)c1`, the growth was 2.46% (active) in [1]; 34.8% in assay [2]; 42.8% in [3]; 46.8% in [4]; 42.8% in assay [5]; 42.2% in assay [6]. The growth in assay [7] is 65.9%; in assay [8], 77%; in assay [9], 0.724% (active); in assay [10], 42.1%; in [11] it was 104%; in assay [12], 56.7%. The growth in assay [13] is 65.6%; in assay [14], 42.1%; in [15], 98.1%; in [16], 44.2%; in assay [17] it was 46%; in assay [18], 72.5%. Besides, the growth in assay [19] is 54.1%; in assay [20], 47.1%.

As for `CCN(CC)Cc1c(-c2cccc(OC(F)(F)F)c2)[nH]c2ccc(N3CCCC3)cc2c1=O`, the growth was 90.1% in assay [1]; 104% in assay [2]; 88.1% in assay [3]; 90.6% in assay [4]; 99.6% in assay [5]; 90.5% in assay [6]. The growth in assay [7] was 98.3%; in [8] it was 82.7%; in [9] it was 90.9%; in assay [10], 92.2%; in assay [11], 106%; in assay [12], 90.6%. Also, the growth in [13] was 93.3%; in [14], 77.7%; in assay [15], 124%; in assay [16], 98.4%; in assay [17], 77.3%; in assay [18] it was 104%. Further, the results for the growth in assay [19] and in [20] were 98.4% and 69.4%, respectively.

The record behind these values is PubChem BioAssay (NCI).
